This is an account of results in the supplement of paper PMC12669032.

Molecules are shown by their SMILES. Values without a mark were called inactive.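 The calls were made as follows: active = AUC reduced over 20% with Padj below 0.05 in at least 2 of 3 replicates; inactive = otherwise.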

The subject of the assay is Clostridium difficile. As to the kind of experiment: growth AUC relative to DMSO control (median of replicates) (fraction); higher = more growth (less inhibition), active = hit call of the paper. Particulars: 20 µM; 24 h. Put shortly:
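Each value is the median of three biological replicates, grown on separate days, of a gut bacterial monoculture incubated anaerobically at 37 °C in mGAM with 20 µM compound (1% DMSO). Cultures started at OD600 0.05 and were read at OD600 hourly for 24 h, with the minimum OD set to 0. Area under the growth curve was normalised to the plate median of solvent-only wells, or to row and column medians on the industrial chemical plate.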
With `Nc1cc(Cl)cc(C(=O)O)c1Cl`, the “growth AUC” value was 1.01.

In the case of `CCOP(=S)(OCC)Oc1cnccn1`, the “growth AUC” value was 0.974.

`O=C(O)C(F)(F)C(F)(F)C(F)(F)C(F)(F)C(F)(F)C(F)(F)C(F)(F)C(F)(F)F`: the “growth AUC” value is 0.997.

Consider `CCOP(=S)(OCC)SCSCC`, for which the “growth AUC” value was 1.01.

Turning to `CCOCn1c(-c2ccc(Cl)cc2)c(C#N)c(Br)c1C(F)(F)F`, the “growth AUC” value is 0.816.

Take `CCS(=O)(=O)c1cccnc1S(=O)(=O)NC(=O)Nc1nc(OC)cc(OC)n1`: the “growth AUC” value is 0.942.

As to `CCNc1nc(NC(C)C)nc(SC)n1`, the “growth AUC” value was 0.999.

As to `CN1COCN(Cc2cnc(Cl)s2)/C1=N/[N+](=O)[O-]`, the “growth AUC” value is 1.01.

For `COP(=S)(NC(C)C)Oc1ccccc1C(=O)OC(C)C` (stereo not drawn), the “growth AUC” value was 1.01.

On to `COC(=O)C(C)(Cl)Cl`, for which the “growth AUC” value is 1.01.

In the case of `CCCCOCN(C(=O)CCl)c1c(CC)cccc1CC`, the “growth AUC” value was 0.979.

Consider `CC1(C)C(C=C(Cl)Cl)C1C(=O)OC(C#N)c1ccc(F)c(Oc2ccccc2)c1` (mixture of isomers), for which the “growth AUC” value is 0.979.

For the compound `CCOC(=O)CC(SP(=O)(OC)OC)C(=O)OCC` (stereo not drawn), the “growth AUC” value is 0.952.

Regarding `CCNc1nc(Cl)nc(NC(C)C)n1`, the “growth AUC” value is 0.944.

Consider `Cc1cccc(C)c1N`, for which the “growth AUC” value is 0.997.

Take `CN(C)C(=O)Nc1ccc(Cl)cc1`: the “growth AUC” value is 0.979.

With `CCCCNC(=O)n1c(NC(=O)OC)nc2ccccc21`, the “growth AUC” value was 0.955.

As to `N#Cc1cc(I)c(O)c(I)c1`, the “growth AUC” value was 0.919.
